MITF act: increases MITF-driven TRPM1 promoter luciferase signal; activation, % at 12.5 µM; SK-MEL-5 TRPM1-promoter luciferase, 24 h; % of positive control, neutral wells = 0; 300,000 tested, 0.75% active;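 active means mean activation of at least 80% with every replicate also reaching 80%; inconclusive means mean reaches 80% but some replicate falls short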;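 further: 0% = neutral control wells and 100% = parthenolide positive control wells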
Statin myotox sup: protects C2C12 myotubes from simvastatin toxicity | ATP luminescence, 48 h; scaled: DMSO 0, geranylgeraniol control 100 | rescue of ATP level, % at 7.49 µM | 330,000 tested, 0.78% active | AID 602340;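 active means mean ATP rescue above about 67%, or every replicate alone reaching that limit, limit read from the data, passing the limit was not always enough; inconclusive means no clear call, values can overlap the other calls; inactive means mean under the limit and some replicate under it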;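 further: myotubes were challenged with 10 µM simvastatin during compound exposure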
esBAF inh: inhibitors of esBAF chromatin remodeling in mouse ES cells. 350,000 tested, 2% active. reporter increase, % at 12.5 µM. Bmi1-luciferase knock-in reporter, 24 h; 100% = twice the neutral-well signal; in the data active means activation above about 40%; inconclusive means no clear call, values can overlap the other calls;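 further: 0% = median of the plate's neutral control wells and 100% = double that signal; a rise in the Bmi1 reporter signal indicates esBAF inhibition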
FXN GAA850 act: increases GAA850 frataxin promoter reporter activity | AID 540364 | activation, % at 6 µM | HEK293 lucGAA850 FXN promoter luciferase reporter, 24 h; percent of 10 µM SAHA response | 360,000 tested, 0.56% active;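 active means activation above the average of all compounds screened plus 3 SD, cutoff fixed separately per campaign, cut at about 7.5% in these data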;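 further: 0% = DMSO wells and 100% = 10 µM SAHA wells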
Wnt act: activators of Wnt/beta-catenin signaling; 300,000 tested, 1.2% active; AID 743398; activation, % at 9.35 µM; Wnt/beta-catenin reporter cell assay, activator, plate reader; in the data active means activation above about 30%, passing the limit was not always enough; inconclusive means no clear call, values can overlap the other calls;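 further: 0% = neutral control wells and 100% = positive control wells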
* = called active by the depositor; ? = inconclusive; . = not tested or not shown. Shown are actives, neighbours in structure and some others; about 3.3% of the full set was active somewhere.

SMILES | MITF act | Statin myotox sup | esBAF inh | FXN GAA850 act | Wnt act
C[C@@H]1CN([C@H](C)CO)C(=O)Cc2cc(NC(=O)CCCCCC(=O)Nc3ccccc3N)ccc2O[C@H]1CN(C)Cc1ccc(-c2ccccc2)cc1 | . | 135* | 39 | . | .
O=C1OC(c2ccccc2)=C/C1=C/N1CCCCC1 | 105* | -18 | 84* | 5 | 2
Cc1ccccc1S(=O)(=O)N(C)C[C@H]1OCc2ccccc2-c2c(n(C)c3ccccc23)C(=O)N([C@H](C)CO)C[C@@H]1C | . | . | -3 | . | .
COCCNC(=O)C(=O)N/N=C/c1cccs1 | 23 | . | . | 0 | 4
O=C(Nc1cccc(Cl)c1)N1C[C@@H]2[C@H](c3ccccc31)[C@H](CO)N2C(=O)c1cccnc1 | . | 30 | 0 | . | .
C[C@H]1CN([C@@H](C)CO)C(=O)c2c(c3ccccc3n2C)-c2ccccc2CO[C@@H]1CN(C)C(=O)Nc1ccc(F)cc1 | . | . | -1 | . | .
COc1ccccc1-c1nn2c(-c3ccco3)nnc2s1 | 134* | 0 | 65* | 6 | 1
O=C(c1cccs1)N(Cc1cc2ccccc2[nH]c1=O)c1ccccc1 | 0 | . | . | 1 | .
CC(C)NC(=O)N(C)C[C@@H]1Oc2ccc(NS(=O)(=O)c3cccs3)cc2C(=O)N([C@@H](C)CO)C[C@H]1C | . | . | 3 | . | .
CO[C@@H]1CN(C)C(=O)c2cc(C#N)ccc2OC[C@H]2O[C@H](CC[C@H]2OC)CCN(C)C(=O)[C@H]1C | . | 3 | 2 | . | .
CCCCNC(=O)CCC(=O)Nc1ccc2nc(N3CCOCC3)cc(C)c2c1 | . | -17 | 43* | 2 | 14
O=C(/C=C\c1ccco1)NC(=S)Nc1ccccc1O | 88* | . | . | 4 | 16
Cc1ccccc1NC(=O)Nc1ccc2c(c1)CCC2 | 75 | -8 | 72* | 4 | -1
Nc1c(C(=O)NCc2ccco2)nnn1CC(=O)Nc1ccccc1 | 13 | 97* | -4 | -1 | 1
COc1ccc(-c2nnc(SCC#N)o2)cc1 | 19 | -7 | 8 | 2 | 8
CCC(=O)Nc1ccc2c(c1)C(=O)N(C)C[C@H](OC)[C@H](C)CN(Cc1ccccc1)[C@@H](C)CO2 | . | -8 | 1 | . | .
C#CCN1C(=O)S/C(=C\c2ccc(-c3ccc(Cl)c(C(=O)O)c3)o2)C1=O | 27 | 1 | 38 | 7 | 31*
CCOC(=O)N1CCN(C(=O)c2ccc3c(=O)n(Cc4ccc(Cl)cc4)c(=S)[nH]c3c2)CC1 | 6 | 82* | 20 | -2 | .
O=C(CCN1CCCCC1)NCC[C@@H]1CC[C@@H](NS(=O)(=O)c2cccc(F)c2)[C@@H](CO)O1 | . | 19 | 8 | . | .
CC(C)(C)NC(=O)c1ccc(COc2ccccc2Br)o1 | 4 | -1 | 0 | 1 | .
O=C(NC1CCCCC1)c1ccc(-c2cccc([N+](=O)[O-])c2)o1 | 116* | . | . | 4 | 32*
CCC(c1nnc(SCc2nc3ccccc3s2)n1Cc1ccccc1)N(C)C (stereo not given) | 12 | 20 | 70* | 2 | .
COc1ccccc1Nc1nc(N)nc(CSC(=S)N2CCCCC2)n1 | 16 | . | . | 6 | 35*
CC(C)(C)C(=O)c1cnc(Nc2ccccc2Cl)s1 | 144* | -24 | ? | 4 | .
CCOC(=O)C(CNc1ccc(OCc2ccccc2)cc1)NC(=O)c1ccccc1 (stereo not given) | . | . | . | . | 44*
SMILES | MITF act | Statin myotox sup | esBAF inh | FXN GAA850 act | Wnt act
CCOC(=O)c1c(NC(=O)Nc2ccccc2)sc(C)c1C | 6 | . | . | 1 | .
CC(C)c1cn(CC[C@@H]2CC[C@@H](NC(=O)C3CCCCC3)[C@H](CO)O2)nn1 | . | -3 | 2 | . | .
Cc1noc(C)c1NC(=O)Nc1ccc2c(c1)C(=O)N([C@@H](C)CO)C[C@H](C)[C@H](CN(C)Cc1ccc3c(c1)OCO3)O2 | . | 19 | 4 | . | .
COc1ccc2oc(=O)c(-c3nnc(NCc4ccco4)s3)cc2c1 | 2 | 103* | 33 | 5 | ?
COCC(=O)Nc1nnc(-c2cccs2)s1 | 17 | 3 | -9 | 4 | 7
C[C@@H]1CN([C@@H](C)CO)C(=O)Cc2cc(NC(=O)CCC(F)(F)F)ccc2O[C@H]1CN(C)S(=O)(=O)c1ccc(F)cc1 | . | 20 | 3 | . | .
COc1ccc(-c2ccc(C(=O)NCc3ccccc3)c3occc23)c(C)c1 | . | -1 | 50* | 1 | 10
O=C(Nc1ccc(Nc2ccccc2)cc1)c1ccc(Cl)cc1 | 24 | -27 | 3 | 1 | 0
CNC[C@H]1OCCCC[C@H](C)Oc2ccc(NC(=O)NC3CCCCC3)cc2C(=O)N([C@H](C)CO)C[C@H]1C | . | -40 | -3 | . | .
COc1ccc(CN(C)C[C@H]2OCCCC[C@@H](C)Oc3ccc(NS(=O)(=O)c4ccc(C)cc4)cc3C(=O)N([C@@H](C)CO)C[C@@H]2C)cc1 | . | . | 3 | . | .
COc1ccc(CN(C)C[C@@H]2Oc3ccc(NS(=O)(=O)c4ccc(Cl)cc4)cc3CC(=O)N([C@H](C)CO)C[C@H]2C)cc1 | . | 95* | 3 | . | .
CCCCOC(=O)CSc1nc(N)c(C#N)c(-c2ccc(OC)cc2)c1C#N | -12 | 90* | -6 | 1 | -10
COc1ccc(NC(=S)NC(=O)c2ccc3c(c2)OCCO3)cc1 | 70 | -44 | 54* | 4 | -4
CO[C@H]1CN(C)C(=O)c2cc(NC(=O)C3CC3)ccc2OC[C@@H](C)N(CCC(F)(F)F)C[C@H]1C | . | 8 | 3 | . | .
CCC(C)NC(=O)c1ccc2nc(Cc3ccc(OC)cc3)oc2c1 (stereo not given) | 11 | -6 | 12 | 1 | -1
CC(=O)c1ccc(NC(=O)c2ccn(C(=O)OCC(C)C)n2)cc1 | 18 | . | . | 2 | 53*
O=C(NCCc1ccc(Cl)cc1)c1n[nH]c2ccccc12 | 50 | . | . | 3 | 2
CN1CCN(/N=C/c2ccc(OCc3ccccc3)cc2)CC1 | 85* | 3 | 40 | 1 | 16
C[C@H](CO)N1C[C@H](C)[C@@H](CN(C)Cc2ccc(Cl)c(Cl)c2)Oc2ccc(NC(=O)Nc3ccc4c(c3)OCO4)cc2C1=O | . | -20 | 4 | . | .
CC(C)CC(=O)N/C(N)=N/c1nc2ccccc2o1 | 86* | -3 | 75* | 3 | 53*
C[C@H](CO)N1C[C@H](C)[C@H](CN(C)C(=O)Nc2cccc(F)c2)Oc2ncc(C3=CCCC3)cc2C1=O | . | -8 | -8 | . | .
CC(C)NC(=O)Nc1ccc2c(c1)C(=O)N([C@H](C)CO)C[C@@H](C)[C@H](CN(C)C(=O)c1ccccc1)OCCCC[C@H](C)O2 | . | 19 | 0 | . | .
COc1ccc(-c2nnc(-c3cc4ccccc4oc3=O)o2)cc1 | 55 | 13 | 12 | 2 | .
Cc1ccc(OCc2nnc(SCC(=O)c3ccccc3)n2Cc2ccco2)cc1 | 3 | 77* | 4 | 0 | .
C=CCSc1n[nH]c(-c2ccc(OCCC)cc2)n1 | 92* | -4 | 74* | 6 | 21
COc1ccc2[nH]c(-c3ccc(C)cc3)cc(=O)c2c1 | -47 | -3 | -55 | -3 | .
CO[C@H]1CN(C)C(=O)c2ccc(NC(C)=O)cc2OC[C@@H](C)N(C(=O)CC2CC2)C[C@H]1C | . | -11 | -5 | . | .
CC(Oc1ccc(Cl)cc1Cl)c1nc(-c2ccc(NC(=O)c3ccco3)cc2)no1 (stereo not given) | . | -9 | 50* | 2 | .
Cc1cc(OC(C)C(=O)N(Cc2ccco2)C2CCS(=O)(=O)C2)cc(C)c1Cl (stereo not given) | 2 | 23 | 16 | 2 | .
